CtBP-E1A inh: blocks the CtBP interaction with E1A | activity change, % (test concentration not listed) | 0.49% of 340,000 active | AlphaScreen GST-E1A/His-CtBP binding, 1536-well; hits give low values; in the data active = activity change below about -65%; inconclusive = mostly about -30% to -63%; note: % is set by controls: 0 for no effect and ±100 for the full control effect
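GST-E1A and His-tagged CtBP (125 nM each as 5X stock) were preincubated with pin-transferred compound for 2 h at 37 °C in the dark, then glutathione donor and nickel acceptor beads were added for 1 h before AlphaScreen reading.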
MBNL1-CUG inh: MBNL1-poly(CUG) RNA binding inhibition. Q9NR56. TR-FRET MBNL1-His/biotin-(CUG)12 binding, 665/545 ratio. Potency, µM (top dose mostly 57.5 µM), inactives show top-dose activity change, negative = inhibition, actives largely listed as inhibitors. 0.036% of 280,000 active. AID 2675; active = well fitted inhibition curve with a large enough effect in the signal ratio, with a control signal flat, not every such curve was filed as active; inconclusive = small, poorly fitted or top-dose-only effect, or effect the other way, or a change in a side signal; inactive = no such curve, though single readings can be large or run the other way; the % refers to the signal ratio; note: potency is the fitted concentration of half-maximal effect; % is set by controls: 0 for no effect and ±100 for the full control effect
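Compound titration spanned 92 nM–58 uM against the MBNL1-His/biotin-(CUG)12 complex. After 60 min at room temperature with 5 nM streptavidin-XL665 and 0.055 ng/ul terbium anti-His, ratiometric 665/545 nm emission (Ex 340 nm) normalized to controls.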
CBFb-RUNX1 inh: CBF-beta/RUNX1 interaction disruption | 230,000 tested, under 10 active | AlphaScreen CBFb-His/RUNX1-biotin binding, biochemical | Q01196+Q13951 | AID 1477 | Potency, µM (series often up to 59.8 µM), for the others: top-dose activity, negative = inhibition, usual class: inhibitors; note: % of control where 0% means no effect
Target sequence (Q01196 whole entry, looked up): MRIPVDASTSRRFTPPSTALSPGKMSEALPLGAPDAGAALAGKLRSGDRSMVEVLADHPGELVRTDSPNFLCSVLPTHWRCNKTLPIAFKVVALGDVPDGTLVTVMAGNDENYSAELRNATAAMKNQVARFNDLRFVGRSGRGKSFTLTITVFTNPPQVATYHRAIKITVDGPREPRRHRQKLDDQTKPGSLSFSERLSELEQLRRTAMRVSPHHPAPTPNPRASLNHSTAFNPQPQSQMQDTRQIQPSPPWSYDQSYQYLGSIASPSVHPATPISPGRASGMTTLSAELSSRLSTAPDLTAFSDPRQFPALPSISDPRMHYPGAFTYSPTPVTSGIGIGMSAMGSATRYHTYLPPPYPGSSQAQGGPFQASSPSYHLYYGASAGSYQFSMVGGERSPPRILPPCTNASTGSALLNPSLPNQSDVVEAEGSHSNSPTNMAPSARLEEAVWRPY
Target sequence (Q13951 whole entry, looked up): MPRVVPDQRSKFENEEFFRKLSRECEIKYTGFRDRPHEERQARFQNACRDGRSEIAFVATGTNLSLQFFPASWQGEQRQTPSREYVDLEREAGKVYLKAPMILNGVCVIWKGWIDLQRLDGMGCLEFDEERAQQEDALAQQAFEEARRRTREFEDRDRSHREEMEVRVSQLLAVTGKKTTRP
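AlphaScreen proximity signal reports loss of binding between His-tagged CBF-beta and biotin-labelled RUNX1, each at 30 nM. Proteins are pre-associated for 20 minutes, compounds added for 15 minutes, then beads for 90 minutes, all at ambient temperature.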
Six1-Eya2 blk: Six1/Eya2 interaction inhibition; activity change, % (concentration not given with the values); AID 651725; 0.56% of 360,000 active; Q15475+O00167; AlphaScreen GST-Six1/His-Eya2 binding, biochemical; hits give low values; in the data active = activity change below about -65%; inconclusive = mostly about -30% to -63%; note: % is set by controls: 0 for no effect and ±100 for the full control effect
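Six1/Eya2 binding was read as AlphaScreen signal after compounds were pinned into GST-Six1 plus His-tagged Eya2 (5X stock 250/500 nM) in pH 8.0 Tris/NaCl/TCEP buffer, beads added, then incubated 1 h, 37 C, dark.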
RORg inh: blocks mouse ROR gamma transcriptional activity; P51450; Drosophila S2 Gal4-RORgamma UAS-luciferase reporter, 20 h; Potency, µM (highest dose often 53.6 µM), for the others: at the highest dose activity change, negative = inhibition, hits mostly inhibitors; 5.4% of 310,000 active; AID 2551; note: potency is the fitted concentration of half-maximal effect; % is set by controls: 0 for no effect and ±100 for the full control effect; nearly all actives have a fitted effect of over 60% in size
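In this cell-based reporter format, copper sulfate (700 uM final) drives Gal4–ROR gamma fusion expression from a metallothionein promoter in Drosophila Schneider cells; compounds preincubated 1 hr, reporter read after 20 hr at ambient temperature.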
Gal4-VP16 FLuc: counter-screen for ROR gamma inhibitors: Gal4-VP16 reporter; Drosophila S2 Gal4-VP16 UAS-luciferase, luminescence, 20 h; Potency, µM (doses to about 53.6 µM), inactives show at the top dose activity, negative = inhibition, hits mostly inhibitors; 3.5% of 310,000 active;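 note: Gal4-VP16 expression switched on by copper sulfate through the metallothionein promoter; potency is the fitted concentration of half-maximal effect; % is set by controls: 0 for no effect and ±100 for the full control effect; nearly all actives have a fitted effect of over 50% in size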
Numbers without * were called inactive; ? = inconclusive; nt = no result shown; [ ] = dose if it differs, or a comment. Sampled rows, rich in hits. Any-hit rate of the full collection: about 5.5%. Unless noted, calls come from the whole dose curve; as a rule, active = well fitted curve in the direction sought with a large enough effect; inconclusive = small, poorly fitted or top-dose-only effect, or another doubt; inactive = no such curve, though single readings can be large; an effect the other way counts as inactive or inconclusive.

SMILES	CtBP-E1A inh	MBNL1-CUG inh	CBFb-RUNX1 inh	Six1-Eya2 blk	RORg inh	Gal4-VP16 FLuc
O=C(N/N=C/c1cc(Cl)cc([N+](=O)[O-])c1O)c1ccc2c(c1)OCO2	?	-5%	nt	-20	0.79µM*	0.89µM*
COc1cc(CNC(=O)C2CC2)ccc1OCc1ccccc1	1	-2%	nt	6	32µM*	-6%
COc1ccc(-n2c(=O)c3c4c(sc3n3c(=S)[nH]nc23)CCC4)cc1	7	nt	2%	4	11µM*	-13%
CC1(C)COC(c2cccn2Cc2ccc(F)cc2Cl)=N1	0	6%	0%	1	?	-7%
C[C@@H]1CN([C@@H](C)CO)C(=O)CCCn2nncc2CO[C@@H]1CN(C)C(=O)Nc1ccccc1C(F)(F)F	7	nt	nt	10	nt	nt
Cc1ccc2nc(NC(=O)c3cccs3)sc2c1	-1	8%	3%	6	?	-30%
CCNC(=S)N/N=C/c1cn(Cc2ccc(F)cc2)c2ccccc12	1	nt	-28%	-17	1.1µM*	1.8µM*
CCc1cccc(C)c1NC(=S)NCCc1c(C)[nH]c2ccc(C)cc12	-21	19%	-27%	?	2.2µM*	5.6µM*
O=C(CN1C(=O)S/C(=C\c2ccccc2)C1=O)NNC(=O)c1ccccc1O	0	11%	-2%	-8	-5%	-9%
CCNC(=S)N/N=C(\C)c1cccc(OC)c1	7	-3%	22%	6	2.5µM*	-25%
Cc1cnc(C(=O)OCc2ccc(Br)cc2)cn1	-3	1%	nt	7	-30%	7%
COc1ccc(OCC(=O)N/N=C/c2cccc3cccnc23)cc1	-86*	nt	nt	-80*	nt	nt
COc1cccc(C(=O)N/N=C/C(Br)=C/c2ccccc2)c1	-88*	?	-24%	-28	?	?
COc1cc2c(cc1OC)C(c1ccc(Cl)cc1)=NCC2	nt	?	3%	-1	-38%	1%
CN(C)S(=O)(=O)c1ccc(Cl)c(NC(=O)CNC2(C)CCS(=O)(=O)C2)c1 (configuration not stated)	-1	nt	nt	2	nt	nt
CC(=O)Nc1ccc(NC2=Nc3ccccc3N3C2=Nc2c(c(C)nn2-c2ccccc2)C3c2ccccc2)cc1 (configuration not stated)	3	0%	6%	6	0.089µM*	0.89µM*
Cc1oc(-c2ccccc2Cl)nc1CS(=O)(=O)CC(=O)NCCN1CCOCC1	-2	7%	nt	3	-1%	7%
COc1cc2nc(=S)n(CCCN3CCOCC3)c(N)c2cc1OC	-88*	0%	-10%	-85*	-10%	-10%
Cc1cccc(OCCNC(=S)NC(=O)c2cncc(Br)c2)c1	4	-4%	nt	-1	5µM*	6.3µM*
COc1cc2ncnc(NCCCN3CCOCC3)c2cc1OC	nt	-10%	19%	0	9%	-6%
S=C1CCSc2ccc(Cl)cc2N1	0	-4%	2%	8	4µM*	10µM*
COc1ccc(C(N)c2nccc3cc(OC)c(OC)cc23)cc1OC (configuration not stated)	?	?	nt	-75*	-5%	-1%
Nc1nonc1-n1nnc(C(=O)N/N=C/c2ccoc2)c1CSc1ccc(Cl)cc1	nt	4%	nt	-17	7.1µM*	13µM*
O=C(NCCc1ccc(Cl)cc1)c1ccc(=O)[nH]c1	1	5%	nt	-1	-18%	-24%
CC(=O)NC1(C(F)(F)F)C(=O)N(Cc2ccccc2)C2=C1C(=O)CC(C)(C)C2 (configuration not stated)	-1	-8%	2%	7	-2%	-1%
COc1ccc(C(=O)C(CN2CCOCC2)c2ccccc2)cc1 (configuration not stated)	0	0%	0%	0	13µM*	?
CC1=NN(C(N)=S)C(=O)C1N=Nc1ccccc1C(=O)O (configuration not stated)	nt	?	nt	-9	13%[1.91 µM]	-1%
Cc1ccc2c(CC(=O)NNC(=O)c3ccncc3)coc2c1	-4	nt	nt	5	nt	nt
